Reference: PubChem BioAssay AID1159580 (chemical genetic matrix, 2015)
Where “and” joins values, the source holds several entries; their conditions need not be identical. Equal entries are not always repeated. Among all 5,500 compounds or so, about 2,000 (36%) were called active. Roughly 18% stayed inconclusive and do not appear here. Rule as the data show it: active = normalized growth mostly below about 0.91 (no sharp cut-off); inconclusive = no clear call, values can overlap the other calls; inactive = mostly above about 0.92. The list shows a part of the results.

Assay: chemical genetic growth profiling, strain panel (AID 1159580);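 also: tested at 20 µM; growth read once vehicle control cultures reached saturation at 30 °C; 1 = growth at the plate median or of vehicle wells; lower values mean less growth of the strain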
Conditions: S. cerevisiae deletion strains, growth OD

Measured: normalized growth

CC(=O)Oc1ccc2c(c1)CCC1C2CC[C@@]2(C)C1CC[C@@H]2OC(C)=O (some centres undefined)
inactive: locus YAL021C, strain ccr4, hits give low values 1.01 | locus YAL026C, strain drs2, hits give low values 0.984 | locus YAL030W, strain snc1, hits give low values 0.984 | locus YBL061C, strain skt5, hits give low values 0.977 | locus YBR009C, strain hhf1, hits give low values 0.969 | locus YBR021W, strain FUR4, hits give low values 0.955 | locus YBR023C, strain chs3, hits give low values 0.957 | locus YBR171W, strain sec66, hits give low values 0.921 | locus YBR229C, strain ROT2, hits give low values 0.94 | locus YBR231C, strain swc5, hits give low values 1.02 | locus YBR279W, strain paf1, hits give low values 1.02 | locus YCL011C, strain gbp2, hits give low values 0.991 | locus YCL016C, strain dcc1, hits give low values 0.991 | locus YCL029C, strain bik1, hits give low values 0.972 | locus YCL069W, strain vba3, hits give low values 0.989 | locus YCR088W, strain abp1, hits give low values 0.978 | locus YDL005C, strain med2, hits give low values 1 | locus YDL035C, strain GPR1, hits give low values 0.971 | locus YDL040C, strain nat1, hits give low values 0.994 | locus YDL074C, strain BRE1, hits give low values 0.872 | locus YDL101C, strain DUN1, hits give low values 0.969 | locus YDL134C, strain PPH21, hits give low values 0.985 | locus YDL185W, strain tfp1, hits give low values 0.983 | locus YDL192W, strain arf1, hits give low values 0.984 | locus YDR001C, strain nth1, hits give low values 0.983 | locus YDR069C, strain doa4, hits give low values 0.983 | locus YDR101C, strain arx1, hits give low values 0.967 | locus YDR159W, strain sac3, hits give low values 0.924 | locus YDR162C, strain NBP2, hits give low values 0.969 | locus YDR195W, strain ref2 1.08 | locus YDR297W, strain sur2, hits give low values 0.988 | locus YDR318W, strain mcm21, hits give low values 0.971 | locus YDR334W, strain swr1, hits give low values 0.994 | locus YDR335W, strain msn5, hits give low values 1.03 | locus YDR388W, hits give low values 0.979 | locus YDR502C, strain sam2, hits give low values 0.969 | locus YEL003W, strain gim4, hits give low values 0.973 | locus YEL037C, strain rad23, hits give low values 0.992 | locus YEL061C, strain CIN8 (second series), hits give low values 0.992 | locus YEL061C, strain CIN8, hits give low values 0.964 | locus YER015W, strain faa2, hits give low values 1 | locus YER016W, strain bim1, hits give low values 1 | locus YER110C, hits give low values 0.984 | locus YER111C, strain swi4, hits give low values 0.986 | locus YER155C, strain BEM2 (second series), hits give low values 0.951 | locus YER155C, strain BEM2, hits give low values 0.973 | locus YER167W, strain BCK2, hits give low values 0.971 | locus YFR010W, strain ubp6, hits give low values 1 | locus YGL078C, strain dbp3, hits give low values 0.98 | locus YGL086W, strain mad1, hits give low values 0.958 | locus YGL167C, strain pmr1, hits give low values 0.973 | locus YGL173C, strain kem1, hits give low values 0.987 | locus YGL227W, strain vid30, hits give low values 0.989 | locus YGL240W, strain doc1, hits give low values 0.993 | locus YGL248W, strain PDE1, hits give low values 0.94 | locus YGL253W, strain hxk2, hits give low values 1.01 | locus YGR078C, strain PAC10, hits give low values 0.943 | locus YGR135W, strain pre9, hits give low values 0.986 | locus YGR229C, strain SMI1, hits give low values 0.954 | locus YGR252W, strain gcn5, hits give low values 0.947 | locus YHR013C, strain ard1, hits give low values 1.02 | locus YHR027C, strain rpn1, hits give low values 0.995 | locus YHR030C, strain SLT2, hits give low values 0.988 and 0.952 | locus YHR079C, strain IRE1 (second series), hits give low values 0.977 | locus YHR079C, strain IRE1, hits give low values 0.937 | locus YHR094C, strain hxt1, hits give low values 0.978 | locus YHR129C, strain ARP1, hits give low values 0.982 | locus YHR142W, strain chs7, hits give low values 0.953 | locus YHR200W, strain rpn10, hits give low values 0.963 | locus YIL066C, strain RNR3, hits give low values 0.948 | locus YIL073C, strain SPO22, hits give low values 0.97 | locus YIL125W, strain kgd1, hits give low values 0.966 | locus YIR030C, strain dcg1, hits give low values 0.981 | locus YJL092W, strain hpr5, hits give low values 0.975 | locus YJL095W, strain BCK1 (second series), hits give low values 0.973 | locus YJL095W, strain BCK1, hits give low values 0.926 and 0.951 | locus YJL115W, strain asf1, hits give low values 0.997 | locus YJL129C, strain trk1, hits give low values 0.886 | locus YJL134W, strain LCB3, hits give low values 0.978 | locus YJL154C, strain vps35, hits give low values 0.995 | locus YJL164C, strain tpk1, hits give low values 0.958 | locus YJL166W, strain qcr8, hits give low values 0.988 | locus YJL168C, strain set2, hits give low values 0.963 | locus YJL187C, strain SWE1 (second series), hits give low values 0.956 | locus YJL187C, strain SWE1, hits give low values 0.979 | locus YJR043C, strain POL32, hits give low values 0.976 | locus YJR066W, strain TOR1, hits give low values 0.956
active: locus YDR137W, strain rgp1, hits give low values 0.841 | locus YDR392W, strain spt3, hits give low values 0.674
